Among all 99,000 compounds or so, about 820 (0.83%) were called active. This is one part of a sample in which actives are shown more often than they occur.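 How the source made its calls: active means Z-score of -3 or lower, scaled per plate to the spread of control and sample wells; inactive means z-score above -3.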
target: Protein-tyrosine kinase 2-beta (Homo sapiens) (UniProt Q14289); assay: antagonists of Pyk2 self-association, primary screen, Q293 cells, FERM NanoBiT luminescence, HTS (AID 1347419); set-up: dose or concentration left out as unconfirmed; conditions: stronger effect = lower value;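 further: the deposit names both 25 µM and 10 µM; negative z-score means lost luminescence so less FERM oligomerization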
Sequence (Q14289 whole entry, looked up): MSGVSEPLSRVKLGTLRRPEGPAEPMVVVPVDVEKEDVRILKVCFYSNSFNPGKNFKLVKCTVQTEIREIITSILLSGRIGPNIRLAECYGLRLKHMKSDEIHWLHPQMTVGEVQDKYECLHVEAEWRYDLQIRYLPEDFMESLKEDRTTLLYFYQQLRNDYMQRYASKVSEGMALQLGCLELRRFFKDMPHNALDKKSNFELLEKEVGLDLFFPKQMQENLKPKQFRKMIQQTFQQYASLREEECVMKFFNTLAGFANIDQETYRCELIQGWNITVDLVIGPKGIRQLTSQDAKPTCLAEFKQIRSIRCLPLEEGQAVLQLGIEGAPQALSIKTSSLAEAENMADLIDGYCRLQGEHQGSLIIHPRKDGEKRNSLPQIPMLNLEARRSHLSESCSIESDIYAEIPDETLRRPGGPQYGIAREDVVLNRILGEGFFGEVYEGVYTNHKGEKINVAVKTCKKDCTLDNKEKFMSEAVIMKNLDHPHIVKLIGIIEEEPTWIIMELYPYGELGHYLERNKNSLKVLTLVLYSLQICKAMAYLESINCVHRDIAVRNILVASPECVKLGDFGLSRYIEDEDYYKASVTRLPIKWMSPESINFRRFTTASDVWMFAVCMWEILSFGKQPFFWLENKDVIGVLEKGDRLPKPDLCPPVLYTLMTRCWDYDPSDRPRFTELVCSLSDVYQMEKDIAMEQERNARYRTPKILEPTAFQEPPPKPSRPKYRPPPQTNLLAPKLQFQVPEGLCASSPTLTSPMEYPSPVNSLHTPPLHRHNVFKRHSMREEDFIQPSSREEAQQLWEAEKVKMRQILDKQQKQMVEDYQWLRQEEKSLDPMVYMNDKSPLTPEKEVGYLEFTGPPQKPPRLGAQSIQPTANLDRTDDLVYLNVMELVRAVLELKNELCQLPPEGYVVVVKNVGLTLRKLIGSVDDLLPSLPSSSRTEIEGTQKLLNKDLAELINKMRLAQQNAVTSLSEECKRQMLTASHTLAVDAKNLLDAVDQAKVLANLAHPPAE

SMILES	z-score
Cc1ccc(-n2c(SCC(=O)NCc3ccc4c(c3)OCO4)nnc2-c2cccnc2)c(C)c1	-4.03 (active)
COc1ccc(C2CC(=O)Nc3sc(=N)c4c(N)c(C#N)c(N)nc4c32)cc1OC (stereo unspecified)	-1.89 (inactive)
CCN1CCCC1CNc1ncnc2c1[nH]c1ccc(F)cc12 (stereo unspecified)	1.26 (inactive)
OC(COCc1ccco1)CN1CCN(c2ccccc2)CC1 (stereo unspecified)	1 (inactive)
COC(=O)c1sccc1NC(=O)c1cc(OC)c(OC)c(OC)c1	-0.79 (inactive)
Cc1ccc(OCC(=O)OC(C)CN(C)Cc2ccccc2)cc1 (stereo unspecified)	2.87 (inactive)
COc1ccc(-c2cc(C(F)(F)F)nc(NCc3cccnc3)n2)cc1	-3.51 (active)
COc1ccc(S(=O)(=O)N2CCCCC2)cc1Br	-0.87 (inactive)
CC1CCN(C(=S)NC2CC3CCC2C3)CC1 (stereo unspecified)	-0.08 (inactive)
C=CCOC(=O)C1=C(C)NC(C)=C(C(=O)OCC=C)C1c1cccs1	-3.93 (active)
Cc1cc(C)c2[nH]c(=O)c(C(c3nnnn3Cc3ccc4c(c3)OCO4)N3CCCC3)cc2c1 (stereo unspecified)	0.33 (inactive)
Cc1nonc1C(=O)N/N=C/c1ccc(O)cc1	0.67 (inactive)
CNC(=O)c1ccsc1NC(=O)c1ccc(S(=O)(=O)N2CCOCC2)cc1	-1 (inactive)
COc1ccc(S(=O)(=O)Nc2ccc(S(=O)(=O)N3CCCCC3)cc2)cc1OC	-1.09 (inactive)
COc1ccc(-c2ccc(Nc3ccc(S(=O)(=O)N4CCCC4)cc3)nn2)cc1OC	-3.54 (active)
CCOC(=O)c1c(NC(=O)C2CCN(S(=O)(=O)c3ccc(Cl)cc3)CC2)sc2c1CCCC2	0.49 (inactive)
CCOc1ccc(NC(=O)CCC(=O)N/N=C/c2ccc([N+](=O)[O-])s2)cc1	0.19 (inactive)
COc1cc(C(=O)NC(=S)NCc2ccco2)cc(OC)c1OC	0.39 (inactive)
Cc1ccc(C(C)NC(=O)Cn2nc(C)c([N+](=O)[O-])c2C)cc1 (stereo unspecified)	0.63 (inactive)
CC(C)=C1C2CCC1C1C(=O)N(NC(=O)c3ccco3)C(=O)C21 (stereo unspecified)	1.15 (inactive)
CS(=O)(=O)N(Cc1ccc(Cl)cc1)c1ccc(C(=O)NCCSCc2ccco2)cc1	0.47 (inactive)
CCc1ccc(Oc2coc3cc(OC(=O)c4cc5ccccc5oc4=O)ccc3c2=O)cc1	-2.06 (inactive)
CC(C)(C)n1nnnc1C(c1ccc(F)cc1)N1CCN(Cc2ccc3c(c2)OCO3)CC1 (stereo unspecified)	-0.6 (inactive)
CCOc1ccc(NC(=S)NC(=O)/C=C/c2ccc(OC)cc2)c([N+](=O)[O-])c1	0.72 (inactive)

SMILES	z-score
Cc1cccc(-n2c(C)cc(/C=N\NC(=O)c3cccs3)c2C)c1	-0.91 (inactive)
CCCC(=O)Nc1ccccc1N1CCN(C(=O)c2ccccc2)CC1	-1.16 (inactive)
Cc1ccccc1-c1nnc(SCC(=O)NCc2ccc3c(c2)OCO3)n1C	0.49 (inactive)
CN(C)CCCNC(=S)NCc1ccc(Cl)cc1	0.46 (inactive)
O=C(Cc1c[nH]c2ccccc12)N/N=C/c1cccc(F)c1	-0.81 (inactive)
COC(=O)c1cc(NC(=O)Cc2ccccc2[N+](=O)[O-])ccc1Cl	-0.53 (inactive)
Brc1ccc(-c2nnc(-c3ccccc3)o2)o1	-0.77 (inactive)
Cc1ccc(-c2csc(NC(=O)c3cccs3)n2)cc1	-3.32 (active)
CCCN1C(=O)C(Cc2nc3ccccc3c(=O)n2-c2ccccc2)c2cc(C)ccc21 (stereo unspecified)	0.19 (inactive)
O=C(CSC(=S)N1CCOCC1)c1ccccc1	0.14 (inactive)
Cc1ccc2nc(-c3cccnc3)c(NC3CCCC3)n2c1	0.15 (inactive)
CCOc1cccc(-c2nn3c(-c4ccccn4)nnc3s2)c1	-1.53 (inactive)
CC(=O)Nn1cc2c(=O)n(C)c(=O)n(C)c2c1	1.08 (inactive)
CC1=NN(Cc2ccccc2)C(=O)/C1=C/c1ccc(N(C)C)cc1	-1.29 (inactive)
CCOc1ccc(Br)cc1S(=O)(=O)Nc1cccc(S(=O)(=O)N(CC)CC)c1	1.18 (inactive)
c1ccc(-c2cc(-c3nnc4sc(-c5ccccn5)nn34)[nH]n2)cc1	-3.26 (active)
C=CCNC(=O)c1ccccc1NC(=O)c1ccc(Cl)c(S(=O)(=O)Nc2cccc(C)c2C)c1	-3.05 (active)
N#C/C(=C\c1ccc(N2CCOCC2)o1)C(=O)N1CCOCC1	0.12 (inactive)
O=C(Nc1ccccc1N1CCN(C(=O)c2ccccc2)CC1)c1ccc2c(c1)OCO2	-3.44 (active)
Cc1ccc(C(=O)N2CC(=O)Nc3ccccc32)o1	-0.11 (inactive)
COc1cc(-c2cc(C(=O)OCC(=O)Nc3ccc4c(c3)OCO4)c3ccccc3n2)cc(OC)c1OC	-0.31 (inactive)
Cc1ccc(NC(=O)Cn2cccc2C2=NC(c3ccccc3)CO2)c(C)c1 (stereo unspecified)	-0.85 (inactive)
Cc1cc(C)cc(C(=O)NC(=S)Nc2ccc3[nH]c(=O)[nH]c3c2)c1	0.78 (inactive)
COc1ccc(Br)cc1CN(C)CC(=O)Nc1cc([N+](=O)[O-])ccc1OC	-1.86 (inactive)

SMILES	z-score
C/C(=N\N=C(N)N)c1ccc(Cl)cc1	-0.37 (inactive)
O=C(Cn1cc(C(=O)c2cccs2)c2ccccc21)NCc1cccs1	-3.3 (active)
N#Cc1c(NC(=O)CCCN2C(=O)c3ccccc3C2=O)oc(-c2ccccc2)c1-c1ccccc1	-3.57 (active)
COc1cccc(-c2ccc(C#N)c(SCC(=O)NCCc3ccc(Cl)cc3)n2)c1	-0.01 (inactive)
Cc1ccc(NC(=O)CC2C(=O)N(Cc3ccccc3)C(=S)N2NC(=O)c2cccc(F)c2)c(C)c1 (stereo unspecified)	-1.13 (inactive)
COc1ccc(/C=C/C(=O)Nc2ccc3c(c2)OCCO3)cc1OC	-0.25 (inactive)
CCOC(=O)CC(=O)CSc1nc(-c2ccccc2)cc(-c2ccc(Cl)cc2)c1C#N	-0.86 (inactive)
COc1cccc(NC(=O)c2nn(C34CC5CC(CC(C5)C3)C4)cc2[N+](=O)[O-])c1	-0.19 (inactive)
Cc1cc(SCC(=O)c2ccccc2)nc(SCC(=O)c2ccccc2)n1	-3.01 (active)
COc1ccc(/C=N/N=C/c2c[nH]c(=O)c(C#N)c2Nc2ccccc2)cc1	0.79 (inactive)
CC(CNc1ccc([N+](=O)[O-])c2cccnc12)Nc1c([N+](=O)[O-])cc(C(F)(F)F)cc1[N+](=O)[O-] (stereo unspecified)	-1.13 (inactive)
N#CC1=C(N)N(c2ccccc2)C2=C(C(=O)CCC2)C1c1ccccc1 (stereo unspecified)	-0.02 (inactive)
C=CCn1c(SCC(=O)NCc2ccccc2)nnc1-c1cc(Br)ccc1O	-0.9 (inactive)
CCCCCCc1cc2cc(-c3nnc(-c4ccccc4)o3)c(=O)oc2cc1O	-3.06 (active)
Cc1ccc(S(=O)(=O)NNC(=O)Nc2cccc3ccccc23)cc1	-1.37 (inactive)
CC(C)(C)C1C/C(=C/c2ccco2)C(=O)/C(=C/c2ccco2)C1 (stereo unspecified)	0.6 (inactive)
CCCOc1ccc(Cn2ccnc2)cc1[N+](=O)[O-]	1.5 (inactive)
C=CCn1c(CSc2nc3ccccc3s2)nnc1SCC(=O)NCc1ccco1	0.84 (inactive)
COc1ccccc1Oc1ccc(N/C=C2/CCCC2=O)cc1	0.42 (inactive)
COc1ccc(C(c2nnnn2Cc2cccs2)N2CCN(c3ccccc3)CC2)cc1OC (stereo unspecified)	-3.47 (active)
CCC(C)(C)n1nnnc1C(c1cccs1)N1CCN(Cc2ccccc2)CC1 (stereo unspecified)	0.51 (inactive)
O=C(NC(=S)Nc1ccc(NC(=O)c2cccs2)cc1)c1ccc([N+](=O)[O-])cc1	0.61 (inactive)
Cc1[nH]c(=O)c(C(=O)/C=C/c2ccccc2)c2c1CCCC2	-3.31 (active)
COc1ccc(-c2nn3c(-c4ccccc4)nnc3s2)cc1OC	-1.25 (inactive)

SMILES	z-score
C=CCn1c(SCC(=O)Nc2nc3ccccc3s2)nnc1-c1ccccc1O	-3.16 (active)
CCCn1nc(NS(=O)(=O)c2ccccc2)c2cc3cc(C)ccc3nc21	-0.3 (inactive)
O=C(CNCc1ccc(F)cc1)Nc1ccccc1-c1ccccc1	-0.24 (inactive)
CCn1c(/C=C/Nc2ccccc2)[n+](CC)c2ccc(C(=O)OCC(F)(F)F)cc21	1.39 (inactive)
O=C(Nc1ccccc1)c1cc2ccccc2[nH]1	0.86 (inactive)
Cc1nn(-c2ccccc2)c(C)c1C(=O)OCC(=O)NC(=O)NC1CCCCC1	-3.49 (active)
CCn1c(C(C)NC(=O)c2ccc(C)cc2)n[nH]c1=S (stereo unspecified)	0.28 (inactive)
CC(C)(C)C1CCC(=NNC(=O)c2cc(-c3ccccc3)n[nH]2)CC1 (stereo unspecified)	0.56 (inactive)
COC(=O)N/N=C/c1cn(CCCOc2ccc(C)cc2)c2ccccc12	-1.26 (inactive)
COc1ccc(-c2cc(C(F)(F)F)nc(SCC(=O)Nc3ccc4c(c3)OCO4)n2)cc1OC	-0.25 (inactive)
CC1(C)C/C(=C(/C#N)C(N)=O)CCO1	-3.62 (active)
CCc1ccc(NC(=O)c2ccc(Cn3cc([N+](=O)[O-])cn3)cc2)cc1	-0.1 (inactive)
Cc1nc(-c2ccc(NC(=O)c3cccs3)cc2)cs1	-0.41 (inactive)
O=C1c2ccccc2C2=Nc3ccccc3SC(c3ccccc3F)C12 (stereo unspecified)	-4.39 (active)
C=CCOC(=O)C1=C(C)NC(SCC(=O)OCC)=C(C#N)C1c1ccc(C)cc1 (stereo unspecified)	-1.05 (inactive)
CC(C)(C)NC(=O)c1cccc(NC(=O)Cc2ccc(Br)cc2)c1	-0.17 (inactive)
Cc1ccc(NC(=O)NC(=O)CSc2nnc(-c3ccc(OC(F)F)cc3)n2N)c(C)c1	-0.1 (inactive)
CC(C)NC(=O)C(=O)NCCCOC(C)C	0.05 (inactive)
CCOc1ccc(C(=O)Nc2cccc(SC)c2)cc1	0.21 (inactive)
Cc1nc(SCC(=O)c2ccccc2)c([N+](=O)[O-])[nH]1	-0.67 (inactive)
CCOC(=O)N/N=C/c1cn(Cc2ccccc2Cl)c2ccccc12	-1.11 (inactive)
CC(C)C(=O)Nc1ccc2c3c(cccc13)CC2	-0.27 (inactive)
COC(=O)c1ccccc1NC(=O)c1ccccc1NS(C)(=O)=O	0.05 (inactive)
COC(=O)[C@H]1Cc2cnoc2C[C@]1(C)C(=O)O	1.39 (inactive)

Source: PubChem BioAssay AID1347419 (Sanford-Burnham Center for Chemical Genomics, 2020)
